Rows were chosen to be rich in hits. Some 6.5% of all compounds tested hit in one or more screens of this group.
NADH enzymes – blocks coupling enzymes of NAD/NADH assays | IC50, µM (titrated, usually from 10 µM), for the others: at the highest dose inhibition | AID 774 | coupled PK/LDH NADH assays, four targets | hit rate 0.02% among 65,000;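 active = single-dose screening hits from any of four coupled enzyme assays that gave an IC50 when retested across doses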;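 also: the DPM-DC format reads NADH fluorescence rather than 340 nm absorbance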
Spn MK inh – inhibitors of Streptococcus pneumoniae mevalonate kinase. AID 555. hit rate 0.48% among 65,000. inhibition, % at 10 µM. purified MK, PK/LDH-coupled NADH absorbance 340 nm;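 active = ranked among the strongest by inhibition in the single 10 µM screen, a fixed top-ranked set picked for dose follow-up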
A340 absorber – compound absorbs light at 340 nm; compound absorbance at 340 nm, fold over control; fold change at 10 µM; 65,000 tested, under 10 active;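 active = at 10 µM dose, initial 340 nm absorbance at least 2 fold that of control wells; inactive = change under 2 fold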;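 also: initial absorbance extrapolated from kinetic A340 decline of NADH oxidation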
Autofluor 339 – intrinsic fluorescence of library compounds, ex339/em460 – biochemical, MLSMR library, data from DPM-DC assay, artefact control, profiling panel; compound autofluorescence, ex339/em460 nm, NADH buffer; hits give high values; 1 = no-compound wells, NADH background; fluorescence fold increase at 10 µM; hit rate 5.5% among 65,000;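 active = at 10 µM, mean starting fluorescence two-fold or more over control wells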;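 also: signal is the first read of a kinetic run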
DPM-DC inhibit – S. pneumoniae DPM-DC inhibition | purified DPM-DC, PK/LDH coupled NADH fluorescence | calls only at 10 µM | hit rate 0.49% among 65,000;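 active = the 320 compounds with the highest percent inhibition in the single-dose primary screen, excluding strongly autofluorescent ones, cut at about 32% in these data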;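 also: kinetic rate of NADH fluorescence loss reporting ADP formed by the decarboxylase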
PMK inhibit – inhibitors of Streptococcus pneumoniae phosphomevalonate kinase | purified PMK, PK/LDH-coupled NADH absorbance 340 nm | inhibition, % at 10 µM | hit rate 0.49% among 65,000 | AID 539;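 active = top-ranked compounds by inhibition in the single 10 µM screen, taking a fixed number of the strongest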;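 also: 0% = full reaction with DMSO carrier and 100% = background rate without enzyme reaction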
An asterisk follows results filed as active; i = inactive; x = no result given.

SMILES	NADH enzymes	Spn MK inh	A340 absorber	Autofluor 339	DPM-DC inhibit	PMK inhibit
Cc1cc(-c2ccc(Cl)cc2)n2nc(N)nc2n1	2.0%	4.0	1.07	3.62*	x	0.0
COc1cc(NC(=O)c2ccc3c(c2)OCO3)ccc1NC(=O)C(C)C	7.0%	0.0	1.1	1.53	i	7.0
CS(=O)(=O)N1CCN(C(=O)c2cc(-c3cccs3)nc3ccccc23)CC1	7.0%	11.0	1.14	3.86*	x	3.0
CCSc1nnc(NC(=O)C(CC)Oc2ccccc2)s1 (stereo not given)	12.0%	14.0	0.81	1.13	i	21.0
CCOc1ccccc1-c1nc(C(N)=O)c2[nH]c(=O)n(-c3ccc(F)cc3)c2n1	12.0%	10.0	1.07	2.14*	x	13.0
COc1ccc(C2C(C#N)=C(/N=C/N3CCN(C)CC3)OC3=C2C(=O)CC(C)(C)C3)cc1OC (stereo not given)	2.0%	6.0	1.09	1.03	i	0.0
CC(C)OC(=O)CN1CCN(C2c3ccccc3-c3ccccc32)CC1	1.0%	0.0	1	1.17	i	2.0
COc1ccc(S(=O)(=O)n2nc(OC(=O)c3c(-c4ccccc4Cl)noc3C)cc2N)cc1	0.0%	1.0	1.03	1.12	i	0.0
COc1cc(OC)cc(-c2cc3nc4c(c(N5CCN(c6cnccn6)CC5)n3n2)CCCC4)c1	1.0%	0.0	1.01	2.75*	i	0.0
O=C(C1CCCCC1)N(Cc1nc2sc3c(c2c(=O)[nH]1)CCCC3)Cc1cccs1	3.0%	3.0	0.99	1.21	i	5.0
CCc1cc(=O)oc2cc(C)c(CN3CCCC3)c(O)c12	1.0%	0.0	1.04	1.1	i	4.0
Cc1cc(C(=O)Nc2sc(C)c(-c3ccc(F)cc3)c2C(N)=O)no1	6.0%	2.0	1.01	2.3*	i	8.0
Nc1c(C(=O)NCCN2CCOCC2)c2nc3ccccc3nc2n1-c1cccc(F)c1	9.0%	11.0	1.08	5.13*	x	6.0
CCOC(=O)N1CCN(S(=O)(=O)c2ccc3[nH]cc(C(=O)O)c(=O)c3c2)CC1	10.0%	3.0	1.06	2.38*	i	17.0
Cc1nc2sc(C(c3ccccc3)N3CCN(C)CC3)c(O)n2n1 (stereo not given)	3.0%	4.0	1.05	1.07	i	5.0
COc1cc2c(cc1NCc1ccccn1)oc1ccccc12	3.0%	4.0	1.02	2.35*	x	4.0
CCCCOC(=O)Nc1ccccc1C(N)=O	4.0%	5.0	1.03	1.1	i	8.0
O=c1cc(C(F)F)oc2c1ccc1ccccc12	1.0%	7.0	1	2.46*	x	0.0
C=CCOc1c(Br)cc(CNn2nnnc2N)cc1OCC	3.0%	6.0	1.08	1.09	i	2.0
CCC(=O)c1cc2c(cc1NC(=O)c1ccc(C)cc1)OCCO2	6.0%	11.0	1.11	3.14*	x	0.0
COc1cccc(OC)c1OCCCc1c(C)n[nH]c1C	5.0%	0.0	0.99	1.02	i	14.0
CCNc1nc(C)c2cc(Br)c(=O)n(CC)c2n1	6.0%	7.0	1.16	2.08*	x	5.0
Cn1c(/C=N/n2cnnc2)nc2ccccc21	3.0%	6.0	1.04	2.45*	x	7.0
Cc1cccc(C)c1N1C(=O)c2ccccc2C1=O	2.0%	0.0	1.02	1.1	i	5.0
CCCCCCn1c(C(C)NC(=O)c2ccco2)nc2ccccc21 (stereo not given)	8.0%	6.0	1.04	1.32	i	5.0
SMILES	NADH enzymes	Spn MK inh	A340 absorber	Autofluor 339	DPM-DC inhibit	PMK inhibit
CCCCn1ccc(=O)c2c(C(F)(F)F)nccc21	4.0%	12.0	1.11	1.1	i	0.0
COc1cccc(OC)c1-c1nn2c(-c3cc(-c4ccccc4)n[nH]3)nnc2s1	45.7µM*	39.0	1.05	1.35	i	26.0*
COc1ccc(-c2nnc3sc(-c4c(OC)cccc4OC)nn23)cc1	3.0%	2.0	0.99	1.03	i	12.0
Nc1nc2nccc(-c3ccc(Cl)cc3)n2n1	12.0%	7.0	1.13	3.77*	x	17.0
Cc1nc2sc(C(c3ccccc3)N3CCN(c4ccccc4F)CC3)c(O)n2n1 (stereo not given)	4.0%	6.0	0.98	1.03	i	17.0
Cc1cc(N2CCN(C)CC2)nc2ccc(NC(=O)CCC(=O)NCCC3=CCCCC3)cc12	11.0%	3.0	1.05	3.84*	i	11.0
Cc1cc(N2CCCC2=O)c(N)cc1N	4.0%	7.0	1.02	1.06	i	3.0
COc1cccc2c1N1C(=O)c3c(C(=O)O)cccc3C1CC2(C)C (stereo not given)	3.0%	2.0	1.01	1.07	i	7.0

From PubChem BioAssay
